Drawing on PubChem BioAssay AID2314 (National Center for Advancing Translational Sciences (NCATS), 2010), this text covers max response for 91 compounds.

The structures appear in SMILES notation. Out of some 300,000 compounds screened, about 37,000 (12%) were called active. Cut-off read from the data, not from the text of the source: active = max response mostly above about 13% (no sharp cut-off); inactive = mostly below about 14%. Only a selection was taken, and actives are over-represented in it overall.

The assay can be described thus: Cycloheximide Counterscreen for Small Molecule Inhibitors of Shiga Toxin. Note: read at 38.3 µM for the half of the compounds with a filed dose; 0% is about no effect. The following applies: cell reporter, cycloheximide protein synthesis inhibition counterscreen; active compounds read high. Background: Counterscreens check selectivity or assay interference.
Regarding `CN1CCN(NC(=O)c2ccc(S(=O)(=O)N3CCCCCC3)cc2)CC1`, the max response is -2.75% (inactive).

Take `CC(Oc1cccc(Cl)c1)C(=O)NC1CC(C)(C)NC(C)(C)C1` (stereo unspecified): the max response was -2.91% (inactive).

Consider `Cn1c(CCNS(=O)(=O)c2ccc(F)cc2)nnc1SCc1cccnc1`, for which the max response is -3.41% (inactive).

As for `O=C(CN1C(=O)S/C(=C\c2ccccc2F)C1=O)NCCCn1ccnc1`, the max response is -0.628% (inactive).

With `NC(=O)c1nsc(C(=O)N(CCCN2CCOCC2)C(C(=O)NC2CCCCC2)c2ccc(Cl)cc2)c1N` (stereo unspecified), the max response is 0.533% (inactive).

For the compound `CCC(=O)NCCc1nc2ccccc2n1CC`, the max response was -2.66% (inactive).

Take `O=C(CSc1cccc[n+]1[O-])c1ccc(Cl)cc1`: the max response is 16.8% (active).

`CN(C)S(=O)(=O)N1CCC(Oc2cccc(C(=O)NCCCC3CCCC3)c2)CC1`: the max response is 52.4% (active).

Turning to `CCOc1cc(-c2noc(CCC(=O)N3CCOCC3)n2)ccc1OC`, the max response is -0.629% (inactive).

Turning to `Fc1ccccc1CNC(=S)Nc1ccc(Cl)cc1`, the max response was 6.56% (inactive).

In the case of `O=C(Oc1ccc(Br)cc1)c1cccnc1`, the max response is 7.39% (inactive).

For the compound `C=CCOC(=O)C(=C)C`, the max response is -1.88% (inactive).

As to `COc1ccc(C(C(=O)NC(C)(C)C)N(Cc2ccc(F)cc2)C(=O)CCC(=O)Nc2cc(C)on2)cc1` (stereo unspecified), the max response was -0.261% (inactive).

On to `O=C(Nc1ccc(S(=O)(=O)N2CCCCC2)cc1)c1cnccn1`, for which the max response was -3.02% (inactive).

In the case of `CC(=O)N1Cc2ccccc2CC1C(=O)O` (stereo unspecified), the max response is -1.38% (inactive).

As for `COCCCNCCOCCOc1ccc(Cl)cc1Br`, the max response is -3.84% (inactive).

As to `COc1ccc(C2=Nn3c(nnc3-c3ccccc3O)SC2)cc1`, the max response was 38.9% (active).

As for `COc1ccccc1NC(=O)C1=C(C)Nc2nc3ccccc3n2C1c1cccs1` (stereo unspecified), the max response was -6.14% (inactive).

Turning to `O=C(Nc1ccccc1)O/N=C1\CCCCC1c1ccc([N+](=O)[O-])cc1[N+](=O)[O-]` (stereo unspecified), the max response is -0.778% (inactive).

As to `COC(=O)c1ccc(OC(=O)c2cnccn2)cc1`, the max response is -7.13% (inactive).

Take `CC(NC(=O)Nc1cccc([N+](=O)[O-])c1)c1ccc2c(c1)OCO2` (stereo unspecified): the max response is -0.734% (inactive).

As to `COc1ccc(-n2nnnc2-c2nc3ccccc3s2)cc1`, the max response was 40.1% (active).

Regarding `CC(C)N1CCC(N2CCN(Cc3cccnc3)CC2CCO)CC1` (stereo unspecified), the max response is -0.86% (inactive).

As for `COc1ccc(CCn2c(-c3ccco3)nc3nc4ccccc4nc32)cc1OC`, the max response was 7.86% (inactive).

For the compound `COc1ccc(/C=C2\SC(=S)N(CCC(=O)Nc3ccccn3)C2=O)cc1OC`, the max response was -7.17% (inactive).

For `OC(COc1ccc(F)cc1Cl)CN1CCc2ccccc2C1` (stereo unspecified), the max response was -2.68% (inactive).

For the compound `COc1ccc(OC)c(NC(=O)c2ccc3c(c2)CCN3S(C)(=O)=O)c1`, the max response is -0.802% (inactive).

For `CS(=O)(=O)c1ccc2nc(NC(=O)c3ccc(N4CCCC4=O)cc3)sc2c1`, the max response was -2.38% (inactive).

In the case of `CCc1nc2ccccc2c(C(=O)OC2CCCCC2=O)c1C` (stereo unspecified), the max response is 8.91% (inactive).

For `Cc1cc(C)cc(N(CC(=O)N2CC=C(c3ccccc3)CC2)S(=O)(=O)c2c(C)noc2C)c1`, the max response is 8.05% (inactive).

In the case of `CNC(=O)C1CCN(S(=O)(=O)c2c(C)noc2/C=C/c2cccc(C)c2)CC1`, the max response is -3.52% (inactive).

In the case of `Fc1ccc(COc2ccc(-c3nnco3)cc2)cc1`, the max response is 52.6% (active).

`Cc1ccccc1-n1c(SCC(=O)Nc2cccc3ccccc23)nc(O)cc1=O`: the max response is -2.55% (inactive).

Regarding `COc1cccc(NC(=O)C(=O)c2cn(CC(=O)N3CCOCC3)c3ccccc23)c1`, the max response is 37.8% (active).

As to `COc1cc(C(C(=O)NC2CCCC2)N(Cc2ccccc2)C(=O)c2snc(C(N)=O)c2N)ccc1O` (stereo unspecified), the max response is -3.72% (inactive).

For the compound `CCN(CC)CCCNC(=O)CCc1ccccc1`, the max response was 10.2% (inactive).

`CC(=O)c1cccc(OCc2cc(C(=O)NC(C)Cc3cccnc3)no2)c1` (stereo unspecified): the max response is 23% (active).

For `Cc1cc(C)cc(N(CC(=O)NC2CCCC2)C(=O)CCC(=O)Nc2cc(C)on2)c1`, the max response is -3.66% (inactive).

In the case of `Cc1cccc(NC(=S)Nc2ccc(Cl)c(Cl)c2)c1`, the max response is -1.87% (inactive).

`Cc1nn(Cc2ccc(Cl)cc2)c(Cl)c1/C=N/NC(=O)c1cccnc1`: the max response was -2.03% (inactive).

In the case of `Cn1c(=NC(=O)C2CC2)sc2cc(F)cc(F)c21`, the max response was -0.185% (inactive).

`COc1ccc(C(C(=O)NC2CCCCC2)N(C(=O)c2snc(C(N)=O)c2N)c2ccccc2OC)cc1` (stereo unspecified): the max response is -4.3% (inactive).

In the case of `O=C(O)CSCc1nc2ccccc2s1`, the max response was 27.6% (active).

For the compound `C=CCn1c2ccccc2c2nnc(SCc3[nH]c(=O)[nH]c3C(=O)CCCCC(=O)OCC)nc21`, the max response was 2.1% (inactive).

For the compound `Cc1ccc2nc(N(CCN(C)C)C(=O)C3=COCCO3)sc2c1`, the max response was 30.5% (active).

Regarding `O=S(=O)(/C=C/c1ccccc1)N1CCNCC1`, the max response was 0.861% (inactive).

Turning to `O=C(Nc1cccc(S(=O)(=O)Nc2ccc(Cl)cc2)c1)c1ccc2c(c1)OCCO2`, the max response was 12.5% (active).

In the case of `COc1cccc(-c2nc3cc(C)ccc3o2)c1`, the max response is 47.1% (active).

Regarding `Cc1nc(N2CCCCC2)sc1C=O`, the max response is -2.42% (inactive).

With `C[C@H]1CCC[C@@]2(C)CCCC[C@]12O`, the max response is 12.1% (inactive).

On to `O=C(c1ccc2c(c1)N(Cc1ccc(F)cc1)C(=O)c1ccccc1S2(=O)=O)N1CCN(c2ccccn2)CC1`, for which the max response is 0.32% (inactive).

With `O=C(CNC(=O)c1ccccc1F)c1ccc(Br)cc1`, the max response is 57.7% (active).

For `N#Cc1cccc(NC(=O)COC(=O)c2ccccc2C(=O)c2ccc(Cl)c([N+](=O)[O-])c2)c1`, the max response was 3.74% (inactive).

Regarding `O=S(=O)(NCCc1csc(-c2ccccc2)n1)c1cccnc1`, the max response was 19.7% (active).

As to `COc1ccc(Nc2ncnc3sc(-c4ccccc4)cc23)c(OC)c1`, the max response was 7.7% (inactive).

In the case of `COc1ccc(CN2CCCC(N3CCc4ccccc4C3)C2)c(O)c1` (stereo unspecified), the max response is -0.856% (inactive).

For the compound `CN(c1ccccc1)S(=O)(=O)c1ccc(NC(=O)COc2ccccc2)cc1`, the max response was -1.66% (inactive).

Consider `CCO[C@@H]1OC(C(N)=O)=C[C@H](c2ccc(Br)cc2)[C@H]1CCCO`, for which the max response is -0.863% (inactive).

`COc1ccc(C2Nc3ccccc3C(=O)N2c2ccc(F)cc2)cc1Cn1nnc2ccccc21` (stereo unspecified): the max response is 2.31% (inactive).

Consider `COc1ccccc1-c1nnc(NC(=O)c2cccc(N3C(=O)CCC3=O)c2)o1`, for which the max response was -0.976% (inactive).

For the compound `Cc1ccc(-c2c3c(=O)n(C)c(=O)n(C)c3cn2-c2ccccc2O)cc1`, the max response was 21.5% (active).

Turning to `Cc1cc(OCC(=O)NCC(O)c2ccccc2)c2c(C)c(C)c(=O)oc2c1` (stereo unspecified), the max response was 8.74% (inactive).

Turning to `CCOC(=O)c1ccc(NC(=O)c2cccnc2)cc1`, the max response was 38.1% (active).

As for `O=c1c2ccccc2nc(/C=C/c2ccc(F)cc2)n1-c1ccccc1O`, the max response was 6.44% (inactive).

In the case of `Cc1ccc(NC(=O)c2cc(-c3ccccc3O)n[nH]2)cc1C`, the max response is 12% (inactive).

Regarding `COc1ccc(S(=O)(=O)N(CC(=O)N/N=C/c2ccc(C(=O)O)cc2)Cc2ccccc2)cc1OC`, the max response is -6.63% (inactive).

On to `O=C(CN1C(=O)COc2ccc(Cl)cc21)Nc1ccc(N2CCOCC2)cc1`, for which the max response is 1.87% (inactive).

With `COc1ccc(N2C(=O)C(CC(=O)Nc3ccccc3)N(Cc3ccc(OC)c(OC)c3)C2=O)cc1` (stereo unspecified), the max response was 14.6% (inactive).

On to `Cc1ccoc1C(=O)Nc1cccc(Oc2ccccc2)c1`, for which the max response was 62.1% (active).

Consider `Nc1ccc(Nc2ccccc2)cc1`, for which the max response was -1.73% (inactive).

Consider `COc1ccc(C(=O)N2CCC(C(=O)Nc3ccc(C)cc3)CC2)cc1`, for which the max response is 4.42% (inactive).

In the case of `Cc1ccc(N2C(=O)C3C4C=CC(CC4)C3C2=O)cc1Cl` (stereo unspecified), the max response is 0.718% (inactive).

Regarding `CCCc1c(C(=O)N/N=C(\C)CCc2ccc(OC)cc2)nnn1-c1nonc1N`, the max response is 11% (inactive).

For the compound `O=S(=O)(c1ccccc1)c1nc(-c2ccccc2)oc1NCCCN1CCOCC1`, the max response was -2.06% (inactive).

As to `CCc1cc(C(c2ccccc2OC)N2CCOCC2)c(NC(=O)c2ccccc2)s1` (stereo unspecified), the max response is 12.9% (inactive).

Take `Brc1ccc2c(c1)[C@H]1OCC[C@H]1[C@@H](c1cccs1)N2`: the max response is 8.72% (inactive).

With `CCC1C/C(=C/c2cccs2)C(=O)/C(=C/c2cccs2)C1` (stereo unspecified), the max response is -1.72% (inactive).

In the case of `COc1ccc(NC(=O)c2c(SC)nsc2SC)cc1`, the max response is -1.45% (inactive).

`O=C(Nc1cccc(S(=O)(=O)N2CCCCC2)c1)c1ccc2c(c1)OCO2`: the max response was -2.46% (inactive).

On to `Cc1nc(NC2=NC(C(=O)Nc3ccc(Cl)cc3)CC(=O)N2)nc2ccccc12` (stereo unspecified), for which the max response was -1.93% (inactive).

With `COC(=O)c1ccc(-c2noc(CN(Cc3ccccn3)CC3CCCO3)n2)cc1` (stereo unspecified), the max response was -2.22% (inactive).

As to `Cn1ncc(Br)c1C(=O)NC1CCCC1`, the max response was -6.23% (inactive).

As for `COc1ccc2cc(C(=O)NCC3CCCO3)[nH]c2c1` (stereo unspecified), the max response is 62.1% (active).

Take `Nc1ccc(-c2nnc(-c3ccc(-c4ccccc4)cc3)o2)cc1`: the max response is 58% (active).

For `CC(=O)N1CCN(CC(C)(C)NS(=O)(=O)c2ccc(C)cc2)CC1`, the max response is -1.04% (inactive).

For the compound `O=S(=O)(NCCc1ccc(Cl)cc1)c1cccs1`, the max response is 7.85% (inactive).

With `CNc1ccc(NC(C)=O)cc1[N+](=O)[O-]`, the max response was -1.59% (inactive).

As for `O=S(O)S(=O)(=O)O`, the max response is -2.81% (inactive).

`Cc1ccccc1NC(=O)NNC(=O)OC(C)(C)C`: the max response is -3.59% (inactive).

Take `c1ccc(-c2ccc3c(c2)NC(C2Nc4cc(-c5ccccc5)ccc4O2)O3)cc1` (stereo unspecified): the max response is -0.428% (inactive).

On to `CCS(=O)(=O)c1cc([N+](=O)[O-])c(Sc2ccccc2N)s1`, for which the max response is 52.5% (active).
